# EBV LMP1 NFkB: reduces LMP1-driven NF-kappaB luciferase signal | LMP1-induced NF-kappaB luciferase reporter cells, luminescence | inhibition, % at 12.5 µM | actives 0.69% (n = 350,000); in the data active means inhibition above about 41%;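 further: 0% = neutral control wells and 100% = reference inhibitor control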
# TWEAK-Fn14 inh: inhibitors of TWEAK-Fn14 interaction signaling. TWEAK-stimulated Fn14 reporter cells, luciferase luminescence, 8 h. inhibition, % at 10 µM. actives 2% (n = 360,000). AID 1159606; in the data active means inhibition above about 50%
# HIF-2a inh: blocks HIF-2a reporter activity | 786-0 RCC cells HIF-2a reporter, luciferase luminescence, overnight | inhibition, % at 18.8 µM | actives 0.72% (n = 360,000);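 active means inhibition of the luminescence signal of 40% or more relative to plate controls, in a single-dose primary screen at 18.75 µM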
# MITF TRPM1 inh: inhibitors of MITF-driven TRPM1 promoter in melanoma cells; AID 488899; inhibition, % at 12.5 µM; actives 0.83% (n = 330,000); SK-MEL-5 TRPM1 promoter luciferase, 24 h;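 active means mean inhibition across replicates of 60% or more, whatever share of single replicates reaches that level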
# Peg3 prom inh: inhibitors of Peg3 promoter | actives 1.7% (n = 360,000) | HeLa PEG-Prom luciferase reporter, luminescence, overnight | AID 588405 | inhibition, % at 20 µM;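 active means inhibition of at least 50% at 20 µM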
# TROY NFkB inh: blocks TROY-dependent signaling in reporter cells; inhibition, % at 10 µM; Q293 LMP1-TROYcd NF-kB luciferase reporter, 4 h; actives 0.98% (n = 360,000);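 active means compounds whose plate-normalised and pattern-corrected inhibition of the luciferase reporter signal at the single screening dose is 50% or more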
# * = called active by the depositor; ? = inconclusive; · = not tested or not shown. Sampled rows, rich in hits. Any-hit rate of the full collection: about 4%.
SMILES,EBV LMP1 NFkB,TWEAK-Fn14 inh,HIF-2a inh,MITF TRPM1 inh,Peg3 prom inh,TROY NFkB inh
Cc1ccc(OCCNC(=O)c2cccc(S(=O)(=O)NCc3ccccc3)c2)cc1,-13,12,3,38,19,67*
COc1ccc(-n2ncc3c2CC(C)(C)CC3NC(=O)c2cnc(C)cn2)cc1 (stereo not given),11,-4,-2,3,8,1
CCN1CCN(/C=N/c2nc3c(s2)CCCC3)CC1,55*,96*,20,?,55*,86*
CCc1ccc(C(=O)COC(=O)c2cccc(N3C(=O)c4c(C)nc5ccccc5c4C3=O)c2)cc1,45*,16,5,8,14,-8
O=C(c1cc2ccccc2o1)N1CCN(Cc2nc3ccccc3s2)CC1,-11,-30,-182,·,-101,22
COc1cccc(/C=N/NC(N)=S)c1OCc1ccccc1Cl,0,2,14,13,18,-9
CC1(C(=O)NS(=O)(=O)Cc2cccc(Cl)c2)CCN1C(=O)C/C=C/c1ccccc1 (stereo not given),·,-3,-30,·,-53,-36
N#C/C(=C(\O)Cc1ccccc1)c1nc2ccccc2[nH]1,6,14,-2,4,17,-8
COc1ccc(-c2cc(C(F)(F)F)n3nc(C(=O)N4CCOCC4)nc3n2)cc1,44*,-14,0,-1,-3,2
Cc1cc(C)c(C)c(S(=O)(=O)N2CCN(c3ccccn3)CC2)c1C,-6,15,13,2,21,1
O=C(O)C(=Cc1ccccc1[N+](=O)[O-])c1ccc2c(c1)OCO2,-2,-28,-49,·,-51,-56
O=C(O)c1cccc(N/N=C/c2ccc(OC(F)(F)F)cc2)c1,39,-18,17,74*,14,-64
O=C(CSc1cn(CCNC(=O)c2ccc3ccccc3c2)c2ccccc12)NCc1ccco1,-12,60*,-113,·,-31,42
O=C(Cc1ccc(F)cc1)Nc1ccc(Cl)cn1,-4,-4,-147,-24,-70,-79
Cc1ccc(C)c(S(=O)(=O)NCCC(=O)N2CCCC(C(N)=O)C2)c1 (stereo not given),-2,-3,9,-1,0,-6
COc1cccc(CNC(=O)[C@@H]2CCCN2C(=O)[C@H]2CCCCN2C(=O)c2cccc(Cl)c2)c1,·,-17,4,·,·,4
CCN(CC)c1ccc(C(=O)OCC(=O)Nc2ccccc2-c2ccccc2)cc1,16,72*,26,4,21,39
Cc1ccc(C(=O)Nc2cccc(C(F)(F)F)c2)cc1NC(=O)c1ccno1,46*,-36,-15,-13,27,5
COc1ccc(N=C2C(=S)N(c3ccc(OC)cc3)C(=NS(=O)(=O)c3ccccc3)N2c2ccccc2)cc1,-31,-8,-225,-14,49,-13
O=C(NCCCc1ccccc1)c1ccc(-n2cncn2)c([N+](=O)[O-])c1,0,-11,-12,3,-3,4
CC1(C)N=C(N)N=C(N)N1c1ccc(CCCCc2ccccc2)cc1,54*,40,30,·,24,21
O=C(N/N=C/c1cccc(O)c1)c1ccc2c(c1)OCCO2,64*,69*,-26,-9,-107,15
CN(CCOc1ccc(Cl)cc1)C(=O)c1cccc(S(=O)(=O)N2CCN(c3ccc(F)cc3)CC2)c1,3,64*,13,59,18,13
CC1CCc2sc(C(=O)NN=C3CCCC3)cc2C1 (stereo not given),-5,-16,-28,·,-61,-19
CCN(CC(=O)N1CCOCC1)S(=O)(=O)c1ccc(F)cc1,1,23,-2,-2,5,-4
SMILES,EBV LMP1 NFkB,TWEAK-Fn14 inh,HIF-2a inh,MITF TRPM1 inh,Peg3 prom inh,TROY NFkB inh
CC1=CCC2([N+](=O)[O-])CN(CC(=O)O)CC1([N+](=O)[O-])C2 (stereo not given),-2,-16,14,4,3,-6
COCCCN=Cc1c(C)[nH]n(-c2ccc(Br)c(C)c2)c1=O,-2,65*,-137,-21,-155,71*
COCCN(C(=O)c1csnn1)C(C(=O)NC1CCCC1)c1ccccc1F (stereo not given),-4,66*,16,3,11,17
CCOC(=O)N1CCN(C(=S)Nc2ccc(C)cc2)CC1,-4,0,-4,-14,-12,-14
C#CCOCCOCCOCCNc1nc(N2CCN(C(=O)CCCCCCCCCCNC(=O)Cn3cc(C[C@@H](C)O)nn3)CC2)nc(N2CCN(C(=O)CCCCCCCCCCNC(=O)[C@@H]([C@H](C)CC)n3cc(CCCCCN)nn3)CC2)n1,-32,-9,1,99*,101*,68*
Cc1occc1C(=O)Nc1nnc(C(F)(F)F)s1,-2,13,-46,-16,-20,-23
C=C(C)Cn1cnc2cc(C)c(C)cc21,5,86*,5,-1,4,-4
Cc1cc(C)cc(Cn2cc(CN3CC(N4CCN(Cc5ccccc5F)CC4)CS3(=O)=O)nn2)c1 (stereo not given),·,11,6,·,·,2
O=C(N/N=C/c1ccccn1)c1cc(-c2ccccc2)nc2ccccc12,·,-149,8,·,66*,-82
O=C(C[C@H]1C/C=C\CC[C@@H](Cc2ccc(F)cc2)C(=O)O[C@H](c2ccccc2)CNC1=O)N[C@H](CO)Cc1ccccc1,-1,10,4,3,81*,15
COC(=O)CCCC(=O)NC1CCCN(C2Cc3ccccc3C2)C1 (stereo not given),-11,-10,25,8,20,5
O=C1CCC(C(=O)N2CCCCO2)CN1Cc1ccc(Cl)cc1 (stereo not given),-3,-11,-10,-1,-21,6
COc1ccc(-c2ccc(NC(=O)c3ccco3)cc2)nn1,57*,77*,-1,21,18,43
Cc1cc(-c2ccccc2)nc(N/N=C/c2ccc(O)cc2)n1,0,16,-222,-59,-210,-18
O=C1/C(=C\c2ccccc2)CN(C(=O)CCN2CCCCC2)C/C1=C/c1ccccc1,-32,106*,90*,109*,97*,69*
CN(C)C(CNC(=O)CSc1nnc(-c2ccco2)o1)c1ccccc1 (stereo not given),-10,98*,7,10,-10,1
C[C@H]1CN([C@@H](C)CO)S(=O)(=O)c2ccc(C#Cc3ccccn3)cc2O[C@H]1CN(C)Cc1ccc(F)cc1,4,9,-15,·,-19,-8
C=CCC[C@H](Cc1ccc(F)cc1)C(=O)OC[C@@H](Cc1c[nH]c2ccccc12)NC(=O)[C@H](CC=C)CC(=O)N(CCO)Cc1ccccc1,13,89*,-10,17,64*,38
CC(Nc1ncnc2sccc12)c1ccccc1 (stereo not given),24,54*,15,23,14,32
Cc1ccc(Nc2nc(NCc3ccco3)c3ccccc3n2)cc1,-11,85*,-130,-21,106*,70*
CCN(CC)c1ccc2c(cc1=O)[C@@H](NC)CCc1cc(OC)c(OC)c(OC)c1-2,22,11,7,66*,-2,20
CCCCN1C(=O)c2ccc(C(=O)NCc3ccco3)cc2C1=O,-8,6,-2,19,33,-3

# Screens (PubChem)
